The source of these data is ChEMBL document CHEMBL4513139, “CO-ADD screening of University of Strathclyde (UK) compounds”.

In one assay the test system is Staphylococcus aureus. The conditions noted are these: Concentration 32 ug.mL-1; ASSAY_TEST Inhibition of Bacterial Growth; detection method Absorption (OD600); MEDIA CAMHB; plate type 384well; NBS; CORNING #3640; time 18 hr.
The subject of a further assay is Escherichia coli. The conditions noted are these: Concentration 32 ug.mL-1; ASSAY_TEST Inhibition of Bacterial Growth; detection method Absorption (OD600); MEDIA CAMHB; plate type 384well; NBS; CORNING #3640; time 18 hr.

Each structure is given as a SMILES string. Results with a measured potency or affinity are listed apart.

For `CC(C)CCc1sc(N)nc1C(=O)Nc1cc(C(=O)Nc2cc(C(=O)NCCN3CCOCC3)n(C)c2)n(C)c1.O=C(O)C(F)(F)F`, the Inhibition – broadly, the change of the read-out against control, counted positive when it falls – in the assay on Staphylococcus aureus was 26.32%; with Escherichia coli, -8.65%.
For `CN(C)CCCNC(=O)c1cc(NC(=O)c2cc(NC(=O)c3cc(NC(=N)c4ccccc4)cn3C)cn2C)cn1C.O=C(O)C(F)(F)F.O=C(O)C(F)(F)F`, in that order: 0.44% and -15.33%.
Consider `CC(C)c1sc(N)nc1C(=O)Nc1cc(C(=O)NCCN2CCOCC2)n(C)c1.O=C(O)C(F)(F)F`, for which the Inhibition in the assay on Staphylococcus aureus is reported as 4.82%; in the assay with Escherichia coli, -3.07%.
Consider `COC(=O)CCC(=O)Nc1cc(C(=O)Nc2cc(C(=O)NCCN3CCOCC3)n(C)c2)n(C)c1.O=C(O)C(F)(F)F`, for which the Inhibition with Staphylococcus aureus is on record as 3.68%; in the assay on Escherichia coli, -5.38%.
For `CC(=O)N(C(C)=O)c1cc(C(=O)Nc2cc(C(=O)NCCC(=N)N)n(C)c2)n(C)c1.O=C(O)C(F)(F)F`, in that order: 98.15% and 6.79%.
For `CCOC(=O)c1cc(NC(=O)c2cc(NC(=O)c3nc(N)sc3CCC(C)C)cn2C)cn1C`, in that order: 16.22% and -10.89%.
For `COc1cccc(C(=N)Nc2cc(C(=O)Nc3cc(C(=O)Nc4cc(C(=O)NCCCN(C)C)n(C)c4)n(C)c3)n(C)c2)c1.O=C(O)C(F)(F)F.O=C(O)C(F)(F)F`, the Inhibition in the assay on Staphylococcus aureus is given as -1.63%; in the assay with Escherichia coli it was -2.32%.
For `Cn1cc(NC(=O)c2cc(NC(=O)c3cc(NC(=O)c4ccc(Cl)cc4Cl)cn3C)cn2C)cc1C(=O)NCCN1CCOCC1.O=C(O)C(F)(F)F` the same measures were 45.87% and -8.53%.
As for `Cc1ncc(CNc2ccc(F)cc2)c(N)n1`, the Inhibition is reported as 25.09% in the assay with Staphylococcus aureus and -15.16% with Escherichia coli.
Regarding `COc1cccc(C(=O)Nc2cc(C(=O)Nc3cc(C(=O)Nc4cn(CCCN(C)C)cn4)n(C)c3)n(C)c2)c1.O=C(O)C(F)(F)F`, the Inhibition in the assay with Staphylococcus aureus is listed as 20.04%; in the assay on Escherichia coli, -11.39%.
For `COC(=O)CCC(=O)Nc1cc(C(=O)Nc2cc(C(=O)NCCCN(C)C)n(C)c2)n(C)c1.O=C(O)C(F)(F)F` the same measures were 5.2% and -12.96%.
For `Cc1ncc(Cn2cc(CCC(=O)O)nn2)c(N)n1.O=C(O)C(F)(F)F`, in that order: 15.37% and -17.36%.
For `Cc1ncc(Cn2cc(CCCO)nn2)c(N)n1`, in that order: 13.2% and -17.2%.
With `COCCOC1CCN(C(=O)c2cc(NC(=O)c3cc(NC(=O)c4ccc(/C=C/c5ccc(OC)cc5)cc4)cn3C)cn2C)CC1.O=S(=O)(O)O`, the figures for the Inhibition in the assay on Staphylococcus aureus and with Escherichia coli were 99.55% and 96.85%, respectively.
For `CCOC(=O)c1cc(NC(=O)c2cc(NC(=O)c3nc(N)sc3C(C)C)cn2C)cn1C` the same measures were 29.56% and -5.15%.
For `COc1cccc(C(=N)Nc2cc(C(=O)Nc3cc(C(=O)Nc4cn(CCCN(C)C)cn4)n(C)c3)n(C)c2)c1.O=C(O)C(F)(F)F.O=C(O)C(F)(F)F`, in that order: 18.77% and -11.88%.
For `Cn1cc(NC(=O)c2cc(NC(=O)CCC(=O)O)cn2C)cc1C(=O)NCCN1CCOCC1.O=C(O)C(F)(F)F` the same measures were -10.46% and -3.43%.
For `CC(C)CCc1sc(NC(=O)c2cc(NC(=O)c3cc(NC(=O)c4ccc(C(=O)O)cc4)cn3C)cn2C)nc1C(=O)NCCCN(C)C.O=C(O)C(F)(F)F`, the Inhibition with Staphylococcus aureus was 8.57%; in the assay with Escherichia coli, -17.53%.
In the case of `Cc1ncc(Cn2cc(CCCCO)nn2)c(N)n1`, the Inhibition in the assay on Staphylococcus aureus is reported as 1.62%; with Escherichia coli, -20.02%.
Turning to `COc1ccc(/C=C(/C(=O)Nc2cc(C(=O)Nc3cc(C(=O)NCCCN(C)C)n(C)c3)n(C)c2)c2ccc(OC)cc2)cc1.O=C(O)C(F)(F)F`, the Inhibition is on record as 49.85% with Staphylococcus aureus and -8.57% in the assay on Escherichia coli.
For `COC(=O)c1ccc(C(=O)Nc2cc(C(=O)Nc3cc(C(=O)NCCCN(C)C)n(C)c3)n(C)c2)cc1.O=C(O)C(F)(F)F`, the Inhibition in the assay with Staphylococcus aureus is on record as -1.58%; in the assay on Escherichia coli it was -9.36%.
For `COC(=O)CCC(=O)Nc1cc(C(=O)Nc2cc(C(=O)NCCC(=N)N)n(C)c2)n(C)c1.O=C(O)C(F)(F)F`, in that order: 0.86% and -6.39%.
Consider `CN(C)CCCNC(=O)c1cc(NC(=O)c2cc(NC(=O)CCC(=O)O)cn2C)cn1C.O=C(O)C(F)(F)F`, for which the figures for the Inhibition with Staphylococcus aureus and in the assay with Escherichia coli were 5.68% and -8.32%, respectively.
For `Cn1cc(NC(=O)c2cc(NC(=O)c3sc(N)nc3C(F)(F)F)cn2C)cc1C(=O)NCCC(=N)N.O=C(O)C(F)(F)F` the same measures were -17.29% and -25.01%.
Consider `Cc1ncc(CNc2ccc(C(F)(F)F)cc2)c(N)n1`, for which the Inhibition with Staphylococcus aureus is recorded as -6.95%; in the assay with Escherichia coli, -11.04%.
Regarding `CC(C)c1sc(NC(=O)c2cc(NC(=O)c3cc(NC(=O)c4cnc(Cl)c(Cl)c4)cn3C)cn2C)nc1C(=O)NCCCN(C)C.O=C(O)C(F)(F)F`, the Inhibition is reported as 50.09% in the assay on Staphylococcus aureus and -19.66% in the assay with Escherichia coli.
For `COC(=O)c1ccc(C(=O)Nc2cc(C(=O)Nc3cc(C(=O)NCCC(=N)N)n(C)c3)n(C)c2)cc1.O=C(O)C(F)(F)F` the same measures were 12.34% and -18.97%.
In the case of `COc1ccc(CC(=O)Nc2cc(C(=O)Nc3cc(C(=O)Nc4cn(CCCN(C)C)cn4)n(C)c3)n(C)c2)cc1.O=C(O)C(F)(F)F`, the Inhibition is 6.27% in the assay with Staphylococcus aureus and -5.32% in the assay with Escherichia coli.
For `Cc1ncc(CNc2ccccc2F)c(N)n1` the same measures were 17.82% and -3.65%.
